Rows were chosen to be rich in hits. Some 6.6% of all compounds tested hit in one or more screens of this group.
HT1080 IDH1KD tx: kills HT-1080 cells with IDH1 knockdown; HT-1080 IDH1 knockdown viability, ATP luminescence, 48 h; Potency, µM (highest dose often 46.1 µM), inactives show top-dose activity, negative = toxicity, usual class: cytotoxic; hit rate 2% among 360,000; AID 686971;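 note: 0% = DMSO wells and -100% = cell-free medium wells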
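% activity derives from luminescence (CellTiter-Glo), normalised to DMSO and no-cell wells. HT-1080-IDH1KD cells, 750/well, had 48 h compound exposure at 37 °C.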
KB-V1 cytotox: KB-V1 MDR subline cytotoxicity. KB-V1 MDR cells viability, CellTiter-Glo, 72 h. Potency, µM (highest dose often 46.1 µM), hits mostly cytotoxic. hit rate 3.4% among 400,000; note: % is set by controls: 0 for no effect and ±100 for the full control effect; nearly all actives have a fitted effect of over 60% in size
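Cytotoxicity toward P-gp-expressing KB-V1 cells was determined as loss of CellTiter-Glo luminescence after 72 h at 37 degrees C. Compounds were tested in quantitative HTS format across a concentration range, with curves fitted to normalized data.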
HepG2 tox: counter-screen for TGF-b inhibitors: cytotoxicity in HepG2 cells; hit rate 0.76% among 410,000; HepG2 CAGA-GFP viability, ATP luminescence, 18 h; Potency, µM (series often up to 46.1 µM), for the others: at the top dose activity change, negative = cytotoxicity, hits mostly cytotoxic
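CellTiter-Glo luminescence gave cytotoxicity after 18 hours at 37 degrees C. The cells were HepG2 CAGA-GFP in 1% FBS DMEM, stimulated with 500 pg/mL TGF-beta after compound addition. %Activity was normalised to no-cell wells (complete cell-killing) and DMSO (no toxicity), and curves were fitted and classified.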
HT1080NT lethal: kills 2HG-producing HT-1080-NT fibrosarcoma cells. HT-1080-NT fibrosarcoma viability, CellTiter-Glo ATP luminescence, 48 h. Potency, µM (series often up to 46.1 µM), for the others: top-dose activity, negative = less viability, most hits filed as cytotoxic. hit rate 1.6% among 360,000. AID 686970;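 note: NT is the 2HG producing partner of a matched IDH1 knockdown line; 0% = DMSO-treated cells and -100% = media-only wells without cells; nearly all actives have a fitted effect of over 55% in size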
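HT-1080-NT fibrosarcoma cells (2HG-overproducing), 750 cells/well in RPMI with 5% FBS, dosed after 2 h and incubated 48 h at 37C. CellTiter-Glo luminescence normalized to DMSO and no-cell wells; concentration-response curves fitted and classed.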
TGFb SMAD3 inh: TGF-b pathway inhibition; HepG2 CAGA-GFP TGF-b/SMAD3 reporter, GFP fluorescence, 18 h; TGF-beta stimulated, 500 pg/mL final; Potency, µM (series often up to 46.1 µM), for the others: at the top dose activity, negative = inhibition, actives largely listed as inhibitors; hit rate 1.2% among 410,000; AID 588855; note: % is set by controls: 0 for no effect and ±100 for the full control effect; nearly all actives have a fitted effect of over 65% in size
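Inhibition was scored as loss of TGF-beta-induced (500 pg/mL final, 18 hours, 37 degrees C) GFP in HEPG2 cells carrying a CAGA-GFP reporter, in DMEM with 1% FBS. Well GFP was summed per cell; Activity was normalised to unstimulated and stimulated DMSO wells, then concentration-response fitting.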
KB-3-1 tox: kills parental KB-3-1 adenocarcinoma cells; Potency, µM (titrated, usually from 46.1 µM), usual class: cytotoxic; hit rate 1.4% among 400,000; KB-3-1 viability, CellTiter-Glo ATP luminescence, 72 h; note: % is set by controls: 0 for no effect and ±100 for the full control effect; nearly all actives have a fitted effect of over 60% in size
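Screening of KB-3-1 cells (DMEM, 10% FBS, phenol-red free) ran from lowest to highest compound concentration; after 72 h at 37 °C viability was read luminescently and curves fitted.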
Numbers without * were called inactive; [ ] = dose if it differs, or a comment. Calls come from the whole dose curve; as a rule, active = well fitted curve in the direction sought with a large enough effect; inconclusive = small, poorly fitted or top-dose-only effect, or another doubt; inactive = no such curve, though single readings can be large; an effect the other way counts as inactive or inconclusive. Potency is the fitted concentration of half-maximal effect.

Screening COC(=O)c1cc(C(=O)c2cccc(Cl)c2Cl)cn1C returned HT1080 IDH1KD tx 1%, KB-V1 cytotox inactive, HepG2 tox 5%, HT1080NT lethal 0%, TGFb SMAD3 inh -4% and KB-3-1 tox inactive.
For CCOC(=O)c1sc(N(Cc2ccccc2)C(=O)COC(=O)c2ccc(O)cc2)nc1C the results were HT1080 IDH1KD tx -21%, KB-V1 cytotox inactive, HepG2 tox -97%, HT1080NT lethal -19%, TGFb SMAD3 inh 13µM* and KB-3-1 tox inactive.
CC(C)C[C@H](NC(=O)c1[nH]cnc1C(=O)N[C@H](C)c1ccccc1)C(=O)OC(C)(C)C was read as HT1080 IDH1KD tx inconclusive, KB-V1 cytotox inconclusive, HepG2 tox 16µM*, HT1080NT lethal inconclusive, TGFb SMAD3 inh inconclusive and KB-3-1 tox inconclusive.
`O=C(c1cnc(N2CCCCC2)c2ccccc12)N1CCN(c2cccc(Cl)c2)CC1` gave KB-V1 cytotox inconclusive, HepG2 tox -5%, TGFb SMAD3 inh inconclusive and KB-3-1 tox inconclusive.
For Cc1ccc(-c2nc(CS(=O)(=O)CC(=O)N3CCN(c4ccccc4)CC3)c(C)o2)cc1 the results were KB-V1 cytotox inactive, HepG2 tox -29%, TGFb SMAD3 inh 11µM* and KB-3-1 tox inconclusive.
Screening COc1ccc(NCc2nc3ccccc3n2CCOc2ccccc2)cc1 returned HT1080 IDH1KD tx 0%, KB-V1 cytotox 2.3µM*, HepG2 tox -6%, HT1080NT lethal -6%, TGFb SMAD3 inh -18% and KB-3-1 tox inconclusive.
Screening Cc1noc(C)c1COc1ccc(C(=O)NNC(=O)c2ccccc2)cc1 returned HT1080 IDH1KD tx 15µM*, KB-V1 cytotox 7.3µM*, HepG2 tox -5%, HT1080NT lethal inconclusive, TGFb SMAD3 inh -8% and KB-3-1 tox 4.6µM*.
Screening CC(C)Cc1ccc(-c2cc3nc(NCCc4ccc(S(N)(=O)=O)cc4)ccn3n2)cc1 returned HT1080 IDH1KD tx 23µM*, KB-V1 cytotox inactive, HepG2 tox -32%, HT1080NT lethal inconclusive, TGFb SMAD3 inh 11% and KB-3-1 tox inactive.
For O=[N+]([O-])c1cc(S(=O)(=O)Nc2ccccc2)ccc1NCc1ccccc1 the results were HT1080 IDH1KD tx -5%, KB-V1 cytotox inconclusive, HepG2 tox 2%, HT1080NT lethal 1%, TGFb SMAD3 inh inconclusive and KB-3-1 tox inactive.
COc1ccc(C2C(C#N)=C(N)Oc3c2sc2nc(C)cc(C)c32)cc1 (centres undefined) was read as HT1080 IDH1KD tx 22%, KB-V1 cytotox 21µM*, HepG2 tox -5%, HT1080NT lethal 2%, TGFb SMAD3 inh 5% and KB-3-1 tox inconclusive.
For CC(/C=N/NC(=O)c1cccnc1)=C\c1ccccc1 the results were HT1080 IDH1KD tx 14%, KB-V1 cytotox inactive, HepG2 tox 6%, HT1080NT lethal 13%, TGFb SMAD3 inh 1% and KB-3-1 tox inactive.
CCOC(=O)c1cnc2c(ccc3ccccc32)c1Nc1ccccc1OCC was read as KB-V1 cytotox inactive, HepG2 tox -21%, TGFb SMAD3 inh -18% and KB-3-1 tox inactive.
`COc1ccccc1NC(=O)Cn1nnc(-c2ccccc2NS(=O)(=O)c2ccccc2)n1` gave HT1080 IDH1KD tx -16%, KB-V1 cytotox 5.8µM*, HepG2 tox 5%, HT1080NT lethal -6%, TGFb SMAD3 inh -10% and KB-3-1 tox inconclusive.
CN(C)c1ccc(C(C[N+](=O)[O-])c2c(N)n(C)c(=O)n(C)c2=O)c(F)c1C#N (centres undefined) was read as HT1080 IDH1KD tx inconclusive, KB-V1 cytotox inactive, HepG2 tox 11µM*, HT1080NT lethal inconclusive, TGFb SMAD3 inh inconclusive and KB-3-1 tox inconclusive.
COc1ccc(C(=O)/C(=C\c2ccco2)N2C=CC=CC2=C(C#N)C#N)cc1 was read as HT1080 IDH1KD tx 2.9µM*, KB-V1 cytotox 7.3µM*, HepG2 tox -50%, HT1080NT lethal inconclusive, TGFb SMAD3 inh 3.5µM* and KB-3-1 tox inconclusive.
`CC1=Nc2cc(C(=O)NCC3CCCO3)ccc2Sc2ccc(Br)cc21` (centres undefined) gave HT1080 IDH1KD tx 16µM*, KB-V1 cytotox 6.5µM*, HepG2 tox -14%, HT1080NT lethal 10µM*, TGFb SMAD3 inh inconclusive and KB-3-1 tox 12µM*.
Screening CC(C)(C)NC(=O)C(c1ccco1)N(C(=O)Cn1nnc(-c2ccc(F)cc2)n1)c1ccccc1F (centres undefined) returned HT1080 IDH1KD tx inconclusive, KB-V1 cytotox 18µM*, HepG2 tox -4%, HT1080NT lethal -19%, TGFb SMAD3 inh 4% and KB-3-1 tox inactive.
For NS(=O)(=O)c1cccc(NC(=O)COC(=O)Cc2n[nH]c(=O)c3ccccc23)c1 the results were HT1080 IDH1KD tx 6%, KB-V1 cytotox inactive, HepG2 tox -7%, HT1080NT lethal 5%, TGFb SMAD3 inh 7% and KB-3-1 tox inactive.
Screening C=C(C)CNC(=S)NNC(=O)c1ccco1 returned HT1080 IDH1KD tx inconclusive, KB-V1 cytotox inactive, HepG2 tox -53%, HT1080NT lethal 2µM*, TGFb SMAD3 inh inconclusive and KB-3-1 tox inactive.
`CCOC(=O)C1=C(N)Oc2ccc3ccccc3c2C1c1cccnc1` (centres undefined) gave HT1080 IDH1KD tx -21%, KB-V1 cytotox 11µM*, HepG2 tox -55%, HT1080NT lethal inconclusive, TGFb SMAD3 inh inconclusive and KB-3-1 tox inconclusive.
Screening CCN1C(=O)[C@H]2[C@@H](c3ccc(-c4cccc(Cl)c4)cc3)N3CCCC[C@@]3(C(=O)OC)[C@H]2C1=O returned HT1080 IDH1KD tx -5%, KB-V1 cytotox inactive, HepG2 tox -19%, HT1080NT lethal -11%, TGFb SMAD3 inh inconclusive and KB-3-1 tox inconclusive.
`COc1cccc(Nc2nc3ccccc3nc2NS(=O)(=O)c2ccc(NC(C)=O)cc2)c1` gave HT1080 IDH1KD tx -9%, KB-V1 cytotox inactive, HepG2 tox -70%, HT1080NT lethal -7%, TGFb SMAD3 inh inconclusive and KB-3-1 tox inactive.
For Cc1cccc(-c2cc(C(=O)Nc3cccnc3)c3ccccc3n2)c1 the results were HT1080 IDH1KD tx -15%, KB-V1 cytotox inconclusive, HepG2 tox -28%, HT1080NT lethal -2%, TGFb SMAD3 inh 7% and KB-3-1 tox inconclusive.
`CCOc1ccc(CCNC(=O)c2ccc3c(Cl)c4c(nc3c2)CCCC4)cc1` gave KB-V1 cytotox inactive, HepG2 tox -2%, TGFb SMAD3 inh inconclusive and KB-3-1 tox inconclusive.
Screening CCc1cccc(C)c1NC(=O)CCn1c(=O)c2cccn2c2ccccc21 returned HepG2 tox -29% and TGFb SMAD3 inh -16%.
